A number with no mark means an inactive call. Calls of active or inactive are those of the source. Rule as the data show it: active = IC50 below about 9 µM; inactive = the rest.
These compounds were tested on Ba/F3 Cytotoxicity (assay: JAK2V617F project follow-up: kinase, reporter, cytotoxicity – HEL and Ba/F3 cells, late-stage follow-up (AID 2165)). Conditions: JAK2V617F panel: kinase, IRF1 reporter.

SMILES	IC50
COc1cc2ncnc(Nc3ccccc3)c2cc1OC	> 40 µM
COc1cc(/C=C(\C#N)C(N)=O)cc(CSc2nc3ccccc3s2)c1O	7.61 µM (active)
CCOc1cc2ncnc(Nc3cccc(Br)c3)c2cc1OCC	3.16 µM (active)
Cc1cccc(NC(=O)COc2cccc(C)c2)c1	> 40 µM
Cc1[nH]c(=O)c(C(=O)/C=C/c2ccccc2)c2c1CCCC2	0.89 µM (active)
c1ccc(Nc2ncnc3ccccc23)cc1	> 40 µM
Cc1ccc(O)c(NC(=O)COc2cc(C)ccc2C)c1	1.36 µM (active)
COc1ccc(Cl)cc1NC(=O)NC(C)c1ccncc1 (stereo not drawn)	> 40 µM
Cc1ccc(O)c(NC(=O)COc2ccccc2Cl)c1	0.0217 µM (active)
Cc1cccc(OCC(=O)Nc2ccccc2F)c1	> 40 µM
COc1cc2ncnc(Nc3ccc(OC(F)(F)F)cc3)c2cc1OC	> 40 µM
COc1ccccc1/C=C/C(=O)c1c2c(c(C)[nH]c1=O)CCCC2	1.06 µM (active)
Cc1ccc(O)c(NC(=O)COc2cccc(C)c2C)c1	> 40 µM
Cc1cccc(OCC(=O)Nc2cccc(O)c2)c1	> 40 µM
O=C(C=Cc1ccccc1F)c1c(-c2ccccc2)c2ccccc2[nH]c1=O	0.37 µM (active)
Cc1[nH]c(=O)c(C(=O)C=Cc2ccccc2Cl)c2c1CCCC2	0.16 µM (active)
COc1cc2ncnc(Sc3ccc(C)cc3)c2cc1OC	3.68 µM (active)
COc1cc2ncnc(Sc3ccc(Cl)cc3)c2cc1OC	> 40 µM

Source: PubChem BioAssay AID2165 (The Scripps Research Institute Molecular Screening Center, 2009)
